WRN inhibitor – inhibitors of human WRN helicase; Q14191; WRN helicase unwinding, fluorescent forked duplex, kinetic; Potency, µM (series often up to 114 µM), actives largely listed as inhibitors; hit rate 0.46% among 360,000; AID 651768; further: nearly all actives have a fitted effect of over 55% in size
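WRN at 20 nM final was preincubated with compound for 15 min at room temperature; reaction started with 100 nM forked duplex oligonucleotide carrying fluorophore and quencher plus 2 mM ATP (final). Unwinding followed kinetically by red fluorescence (ex 525/em 598 nm).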
Pol eta inh-1 – blocks human DNA polymerase eta activity; Q9Y253; recombinant Pol eta, fluorescent DNA replication assay; Potency, µM (series often up to 114 µM), hits mostly inhibitors; hit rate 1.2% among 390,000; AID 588591
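Pol eta at 10 nM preincubated with compounds 15 min at room temperature; reaction started with fluorescent substrate (50 nM final) and read kinetically at 0 and 10 min.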
Pol kappa inh-1 – inhibitors of human DNA polymerase kappa; Q9UBT6; Potency, µM (highest dose often 107 µM), hits mostly inhibitors; AID 588579; hit rate 0.53% among 400,000; purified Pol kappa, fluorescent DNA synthesis assay, 10 min
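Fluorescent qHTS in 1536-well format: enzyme (10 nM) and compound sat 15 min at room temperature before 50 nM substrate (final) was added. Signal taken at 0 and 10 min; no-enzyme buffer wells were negative controls.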
PI5P4Ka inh – inhibitors of human PI5P4K alpha. AID 652105. PI5P4Kalpha enzyme, ADP-Glo luminescence, 60 min; active compounds read low. P48426. hit rate 1.2% among 330,000. max response, %; active means max response of -50% or lower; inconclusive means between -30% and -50%; inactive means -30% or higher; further: value at the top dose of about 77 µM
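Controls without substrate or without enzyme flank wells where PI5P4Kalpha converts substrate using 5 microM ATP (final). Incubation lasts 60 minutes at room temperature; ADP formed is read by ADP-Glo luminescence.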
POLB inh – DNA polymerase beta (human) inhibition; Pol beta primer extension/strand displacement, fluorescence kinetic; Potency, µM (top dose mostly 114 µM), usual class: inhibitors; P06746; hit rate 1.3% among 340,000
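Values derive from four-parameter Hill fits of normalized kinetic data: reads at 0 and 10 min following addition of 50 nM substrate to 10 nM Pol beta preincubated 15 min with compound.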
POLI inh – blocks human DNA polymerase iota activity | Pol iota fluorescent replication assay, 10 min | hit rate 1% among 390,000 | Potency, µM (titrated, usually from 115 µM), actives largely listed as inhibitors | AID 588590
Target sequence (Q9UNA4 whole entry, looked up): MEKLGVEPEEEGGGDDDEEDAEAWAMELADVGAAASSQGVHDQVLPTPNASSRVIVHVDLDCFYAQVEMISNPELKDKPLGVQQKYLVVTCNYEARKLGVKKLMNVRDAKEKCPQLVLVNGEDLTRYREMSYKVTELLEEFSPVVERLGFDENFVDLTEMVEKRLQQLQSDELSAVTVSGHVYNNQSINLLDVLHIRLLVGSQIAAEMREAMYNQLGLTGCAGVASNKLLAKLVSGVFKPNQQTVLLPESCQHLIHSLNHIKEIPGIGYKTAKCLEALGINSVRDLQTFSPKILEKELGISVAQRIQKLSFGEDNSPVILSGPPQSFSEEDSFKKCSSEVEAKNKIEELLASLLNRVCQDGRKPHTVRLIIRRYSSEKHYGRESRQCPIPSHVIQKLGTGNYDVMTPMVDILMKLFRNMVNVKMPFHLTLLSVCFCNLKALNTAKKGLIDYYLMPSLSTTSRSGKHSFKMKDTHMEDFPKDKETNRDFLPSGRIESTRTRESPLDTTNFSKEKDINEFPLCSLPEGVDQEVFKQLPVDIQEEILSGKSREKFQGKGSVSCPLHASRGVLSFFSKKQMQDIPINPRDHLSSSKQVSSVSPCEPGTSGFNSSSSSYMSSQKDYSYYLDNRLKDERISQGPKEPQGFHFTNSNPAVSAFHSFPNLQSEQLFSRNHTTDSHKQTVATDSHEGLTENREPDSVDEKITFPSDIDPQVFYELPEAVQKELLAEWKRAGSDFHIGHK
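Fluorescent replication assay read twice, at 0 min and 10 min after adding 50 nM (final) substrate. Enzyme (10 nM) and compounds were first incubated 15 min at room temperature; enzyme-free buffer wells were negative controls.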
PGK validate – validation of Trypanosoma brucei phosphoglycerate kinase inhibitors; Potency, µM (doses to about 57.5 µM), usual class: inhibitors; hit rate 79% among 500; TbPGK coupled GAPDH assay, Kinase-Glo luminescence; shares compounds with Pol kappa inh-1; further: nearly all actives have a fitted effect of over 65% in size
POLI cherry-pick – Inhibitors of human DNA polymerase iota, confirmation | shares compounds with Pol kappa inh-1 | Pol iota primer extension, TAMRA/BHQ fluorescence | Potency, µM, most hits filed as inhibitors | hit rate 77% among 1,500 | AID 720496
Pol kappa inh-2 – Pol kappa (human) inhibition, cherry-pick confirmation; shares compounds with Pol eta inh-1; purified Pol-kappa, fluorescent strand-displacement substrate; Potency, µM, hits mostly inhibitors; hit rate 76% among 920; AID 720501
Pol eta inh-2 – confirmation of human DNA polymerase eta inhibitors; shares compounds with Pol eta inh-1; Pol eta primer extension, TAMRA/BHQ fluorescence, 10 min; Potency, µM, usual class: inhibitors; hit rate 64% among 2,600
Each line names hits and unclear results; the compound was inactive in the other large screens (follow-up assays come after a bar, where shown); ! = repeats disagree. In the library only some 2.8% were active in any assay of this set; here they are far more common. Unless noted, the call rests on the fitted dose curve; in most records, active means well fitted curve in the direction sought with a large enough effect; inconclusive means small, poorly fitted or top-dose-only effect, or another doubt; inactive means no such curve, though single readings can be large; an effect the other way counts as inactive or inconclusive.

COc1ccc(C)cc1NC(C)C(=O)c1c[nH]c2ccccc12 (stereo not drawn)	none (no result: WRN inhibitor, Pol eta inh-1, PI5P4Ka inh, POLB inh)
Cc1nn(CC(=O)NCCCN2CCC(N3CCCCC3)CC2)c(=O)c2cc(-c3ccccc3)nn12	none
CC(=O)Nc1ccc(/C=C/c2ccc3cccc([N+](=O)[O-])c3n2)cc1	none
Nc1nnnn1/N=C/c1ccccc1	none
Cc1cccc(C(=O)OCC(=O)N2CC(C)OC(C)C2)c1C (stereo not drawn)	none
COc1ccc(N=Cc2c(O)n(-c3cccc(C)n3)c(=O)c3ccccc23)c(OC)c1	Pol eta inh-1 inconclusive, POLB inh inconclusive
COc1ccc(C(=O)N/N=C/c2cc(Br)ccc2O)cc1OC	Pol kappa inh-1 inconclusive, POLI inh inconclusive
Nc1ncc(N=Nc2cc(C(=O)O)ccc2Cl)s1	Pol eta inh-1 13µM, Pol kappa inh-1 79µM, PI5P4Ka inh -54, POLB inh inconclusive, POLI inh 7.9µM | POLI cherry-pick 60 | Pol eta inh-2 21
O=C(CSc1nc(-c2cccc(Cl)c2)nc2cc(=O)[nH]n12)Nc1ccccc1	Pol eta inh-1 50.1µM, POLB inh 20µM, POLI inh inconclusive (no result: WRN inhibitor, PI5P4Ka inh) | POLI cherry-pick 59.7 | Pol eta inh-2 84.9
O=C(/C=C/c1ccco1)N(c1ccccn1)c1ccccn1	WRN inhibitor 50µM, Pol eta inh-1 8.9µM, Pol kappa inh-1 32µM, PI5P4Ka inh inconclusive, POLB inh 3.5µM, POLI inh inconclusive | POLI cherry-pick 17 | Pol eta inh-2 24
N=C1/C(=C/c2ccco2)C(=O)N=C2SC(CC(=O)N3CCCC3)=NN12	WRN inhibitor 50µM, Pol eta inh-1 14µM, Pol kappa inh-1 inconclusive, POLB inh inconclusive, POLI inh 16µM | POLI cherry-pick 38 | Pol eta inh-2 24
Cc1c(Cl)cnc(NC(=O)COC(=O)/C=C/c2ccco2)c1Cl	WRN inhibitor inconclusive, Pol eta inh-1 22µM, Pol kappa inh-1 79µM, PI5P4Ka inh -56, POLI inh 22µM (no result: POLB inh) | POLI cherry-pick inconclusive | Pol kappa inh-2 60 | Pol eta inh-2 60
CCCn1c(=O)c2ccccc2n2c(SCC(=O)c3ccccc3)nnc12	none (no result: PI5P4Ka inh)
Cc1ccc(S(=O)(=O)N2CCCC2)s1	none
Cc1ccc(S(=O)(=O)N2[C@@H](c3ccc(C(C)(C)C)cc3)C(C(=O)O)=CC[C@H]2c2ccc(Cl)cc2)cc1	WRN inhibitor inconclusive, Pol eta inh-1 79.4µM, Pol kappa inh-1 inconclusive, PI5P4Ka inh inconclusive, POLI inh inconclusive (no result: POLB inh) | POLI cherry-pick inconclusive | Pol kappa inh-2 67 | Pol eta inh-2 inconclusive
CCOC(=O)c1ccc(NC(=O)c2ccccc2[N+](=O)[O-])cc1	none
COc1ccc2cc(C(N)=O)c(=Nc3ccccc3)oc2c1	POLI inh inconclusive
Cc1ccc2nc(/C(C#N)=C\c3ccc(N4CCCCC4)c([N+](=O)[O-])c3)[nH]c2c1	POLB inh 25µM, POLI inh inconclusive (no result: PI5P4Ka inh) | POLI cherry-pick 38 | Pol kappa inh-2 47 | Pol eta inh-2 60
CCOC(=O)CN1C(=O)S/C(=C\c2ccc(-c3ccc(C(=O)O)c(Cl)c3)o2)C1=O	Pol eta inh-1 10µM, Pol kappa inh-1 39.8µM, PI5P4Ka inh inconclusive, POLB inh inconclusive, POLI inh 20µM | POLI cherry-pick inconclusive | Pol kappa inh-2 16.8 | Pol eta inh-2 30.1
O=C(N/N=C/c1ccc(-c2ccccc2C(=O)O)o1)c1cccs1	WRN inhibitor inconclusive, Pol eta inh-1 18µM, Pol kappa inh-1 25µM, PI5P4Ka inh inconclusive, POLB inh 14µM, POLI inh 20µM | POLI cherry-pick inconclusive | Pol eta inh-2 60
Nc1nc(=S)c2ncn(C3OC(CO)C(O)C3O)c2[nH]1 (stereo not drawn)	WRN inhibitor 28µM, Pol eta inh-1 4µM, Pol kappa inh-1 inconclusive, PI5P4Ka inh -81, POLB inh 0.16µM, POLI inh inconclusive | PGK validate 12µM | POLI cherry-pick 34 | Pol kappa inh-2 15 | Pol eta inh-2 27
CCN1CCN(Cc2ccc(NC(=O)c3ccc(C)c(NC(=O)c4ccno4)c3)cc2C(F)(F)F)CC1	none
O=Cc1ccc(-c2cccc([N+](=O)[O-])c2)o1	none
CCN(CC)c1ccc(/C=C/c2ccccn2)cc1	POLI inh inconclusive (no result: WRN inhibitor, Pol eta inh-1, PI5P4Ka inh, POLB inh)
Cc1ccc(C)c(S(=O)(=O)N2CCCOC2CNC(=O)C(=O)NCc2ccncc2)c1 (stereo not drawn)	none
C=C(C)C(=O)Nc1cccc(C2=NOC3(C2)C[C@@H](C(N)=O)N(C(=O)c2cc([N+](=O)[O-])cc([N+](=O)[O-])c2C)C3)c1 (stereo partly drawn)	WRN inhibitor inconclusive, Pol eta inh-1 13µM, Pol kappa inh-1 50µM, POLB inh 20µM, POLI inh inconclusive | PGK validate inconclusive | POLI cherry-pick inconclusive | Pol eta inh-2 19
CCn1c(=O)c2sccc2n2c(CCC(=O)Nc3ccc(F)cc3)nnc12	none (no result: WRN inhibitor, PI5P4Ka inh)
O=C1c2ccc3c4c(ccc(c24)C(=O)N1NC(=O)C(F)(F)F)CC3	WRN inhibitor inconclusive, Pol eta inh-1 79µM, Pol kappa inh-1 18µM, POLI inh 22µM (no result: PI5P4Ka inh) | POLI cherry-pick 42 | Pol eta inh-2 17
COc1cc2c(C(=O)N3CCN(c4cc(Cl)ccc4C)CC3)cn(CC(C)C)c(=O)c2cc1OC	POLI inh inconclusive (no result: WRN inhibitor, PI5P4Ka inh)
Oc1cccc2c(CC(O)c3c[nH]c4ccccc34)ccnc12 (stereo not drawn)	none (no result: WRN inhibitor, Pol eta inh-1, PI5P4Ka inh, POLB inh)
COc1ccc(/C=N/NC(=O)c2cc(O)c(O)c(O)c2)cc1Cn1cc([N+](=O)[O-])cn1	WRN inhibitor 8.91µM, Pol eta inh-1 2.82µM, Pol kappa inh-1 3.98µM, PI5P4Ka inh -58.6, POLB inh 0.562µM, POLI inh 3.16µM | PGK validate inconclusive | POLI cherry-pick 8.44 | Pol eta inh-2 15.1
CCO[C@@H]1OC(C(=O)O)=C[C@H](c2ccc(C(F)(F)F)cc2)[C@H]1CCCO	none
O=c1cc(-c2ccc(O)cc2)oc2cc(O)c(C3OC(CO)C(O)C(O)C3O)c(O)c12 (stereo not drawn)	WRN inhibitor inconclusive, Pol eta inh-1 20µM, Pol kappa inh-1 39.8µM, POLB inh 8.91µM, POLI inh 35.5µM | POLI cherry-pick 33.6 | Pol eta inh-2 23.9
COc1cccc(NC(=O)NNC(=O)COc2ccc3ccccc3c2)c1	none
O=C(OCC12CC3CC(CC(C3)C1)C2)c1ccc(NCc2cc(O)ccc2O)cc1	Pol eta inh-1 inconclusive, PI5P4Ka inh inconclusive (no result: POLB inh)
CC(C)(C)c1ccc(-c2nc(SCC(=O)Nc3ccc(Cl)cc3)[nH]c(=O)c2C#N)cc1	Pol eta inh-1 28.2µM, Pol kappa inh-1 inconclusive, POLB inh 79.4µM, POLI inh 44.7µM (no result: WRN inhibitor, PI5P4Ka inh) | POLI cherry-pick inconclusive | Pol kappa inh-2 inconclusive | Pol eta inh-2 inconclusive
